From the supplement of paper PMC13380429

System: Vero E6 infected with SARS-CoV-2
Experiment: inhibition of SARS-CoV-2 cytopathic effect; higher = more antiviral protection, active = above 15
Details: 48 h

Measured: inhibition of SARS-CoV-2 cytopathic effect

COc1ccc(Cc2nccc3cc(OC)c(OC)cc23)cc1OC [papaverine]
inactive: 1 nM -0.41% | 8.33 nM 0.26% | 100 nM -3.04% | 833.33 nM -2.94% | 10000 nM -1.53%

Cc1cc(=O)oc2c(C=O)c(O)ccc12
inactive: 1 nM 0.13% | 8.33 nM 2.74% | 100 nM 1.64% | 833.33 nM 2.83% | 10000 nM 6.12%

C[N+](C)(C)CC[N+]1(C)Cc2c(Cl)c(Cl)c(Cl)c(Cl)c2C1 [chlorisondamine-diiodide]
inactive: 1 nM 0.2% | 8.33 nM -3.86% | 100 nM -0.88% | 833.33 nM 1.41% | 10000 nM -1.63%

CC(C)[C@H]1C(=O)N[C@@H](CCCNC(=N)N)C(=O)NCC(=O)N[C@@H](CC(=O)O)C(=O)N[C@H](Cc2ccccc2)C(=O)N1C [cilengitide]
inactive: 1 nM -2.16% | 8.33 nM -0.5% | 100 nM -4.67% | 833.33 nM -11.1% | 10000 nM -12.6%

O=C(O)C1=C(CSc2nnnn2CS(=O)(=O)O)CS[C@@H]2[C@H](NC(=O)[C@H](O)c3ccccc3)C(=O)N12 [Cefonicid (sodium)]
inactive: 1 nM -0.91% | 8.33 nM -1.09% | 100 nM 0.45% | 833.33 nM 0.79% | 10000 nM 1.23%

CN(C)C(=O)Oc1cccc([N+](C)(C)C)c1 [neostigmine]
inactive: 1 nM 1.41% | 8.33 nM 0.51% | 100 nM 0.73% | 833.33 nM -1.4% | 10000 nM -0.84%

CCOc1cncc(/C=C/CCNC)c1
inactive: 1 nM 0.97% | 8.33 nM -1.63% | 100 nM -0.92% | 833.33 nM 0.41% | 10000 nM 3.59%

O=C(NCCCCCCNC(=O)ON=C1CCCCC1)ON=C1CCCCC1
inactive: 1 nM 2.1% | 8.33 nM 0.56% | 100 nM 1.93% | 833.33 nM 2.74% | 10000 nM 2.7%

O=C(CCc1ccc(O)cc1)c1c(O)cc(O)cc1O[C@@H]1O[C@H](CO)[C@@H](O)[C@H](O)[C@H]1O [phlorizin]
inactive: 1 nM -2.08% | 8.33 nM 0% | 100 nM -10.3% | 833.33 nM 0.18% | 10000 nM 1.43%

CCC(CO)(C(=O)OC1CC2CCC(C1)[N+]2(C)C)c1ccccc1 (stereo not given) [troventol]
inactive: 1 nM 1.78% | 8.33 nM 6.67% | 100 nM 0.13% | 833.33 nM -1.03% | 10000 nM 2.53%

O=S(=O)(O)c1ccc2[nH]c(-c3ccccc3)nc2c1 [phenylbenzimidazole-sulfonic-acid]
inactive: 1 nM -0.84% | 8.33 nM 2.98% | 100 nM 1.91% | 833.33 nM 4.9% | 10000 nM -7.89%

O=C([O-])C(O)[C@H](O)[C@@H](O)[C@H](O)[C@H](O)CO.O=C([O-])C(O)[C@H](O)[C@@H](O)[C@H](O)[C@H](O)CO.[Ca+2] (stereo not given in full) [calcium-gluceptate]
inactive: 1 nM -7.86% | 8.33 nM -1.7% | 100 nM -4.55% | 833.33 nM -3.31% | 10000 nM -3.66%

Cc1ccc(Cl)c(OC[C@H](O)CNC(C)C)c1 [1-(2-chloro-5-methylphenoxy)-3-(isopropylamino)-2-propanol]
inactive: 1 nM 0.19% | 8.33 nM -0.3% | 100 nM -0.68% | 833.33 nM 0.3% | 10000 nM -2.47%

OC[C@H]1O[C@@H](Oc2cc3c(O)cc(O)cc3[o+]c2-c2ccc(O)c(O)c2)[C@H](O)[C@@H](O)[C@@H]1O [kuromanin]
inactive: 1 nM -0.56% | 8.33 nM 0.72% | 100 nM -0.34% | 833.33 nM -2.36% | 10000 nM -4.26%

CN(C)CCOC(=O)COc1ccc(Cl)cc1 [meclofenoxate]
inactive: 1 nM 2.47% | 8.33 nM 0.23% | 100 nM 1.17% | 833.33 nM 1.28% | 10000 nM 1.66%

C[C@](N)(Cc1ccc(O)cc1)C(=O)O [metirosine]
inactive: 1 nM 2.52% | 8.33 nM 2.13% | 100 nM 7.36% | 833.33 nM 2.34% | 10000 nM 2.26%

OB1OCc2cc(Cl)ccc21
inactive: 1 nM 1.12% | 8.33 nM 2.29% | 100 nM 2.68% | 833.33 nM 2.33% | 10000 nM 1.07%

COc1cc2ncc(-c3ccccc3)nc2cc1OC [tyrphostin-AG-1296]
inactive: 1 nM 1.41% | 8.33 nM 0.53% | 100 nM 0.84% | 833.33 nM -1.04% | 10000 nM -1.96%

CC#CC(=O)N1CC[C@@H](n2c(=O)n(-c3ccc(Oc4ccccc4)cc3)c3c(N)ncnc32)C1
inactive: 1 nM -1.14% | 8.33 nM 2.19% | 100 nM 0.31% | 833.33 nM -8.09% | 10000 nM -0.82%

C[C@@H]1NC(=O)[C@@H]2CCCN2C(=O)[C@H](CC(N)=O)NC(=O)[C@@H]2CSSC[C@H](N)C(=O)N[C@H]3CSSC[C@H](NC1=O)C(=O)N[C@@H]([C@@H](C)O)C(=O)NCC(=O)N[C@H](C(=O)N[C@@H](Cc1ccc(O)cc1)C(=O)O)CSSC[C@H](NC(=O)[C@H](Cc1ccc(O)cc1)NC(=O)[C@H](CCC(=O)O)NC3=O)C(=O)N2 [linaclotide]
inactive: 1 nM -2.9% | 8.33 nM 0.88% | 100 nM 1.75% | 833.33 nM 1% | 10000 nM 3.24%

N=C(N)NCCC[C@H](N)C(=O)O [L-arginine]
inactive: 1 nM 2.26% | 8.33 nM 3.4% | 100 nM -3.93% | 833.33 nM 1.97% | 10000 nM 1.83%

CCCCCCCCCCCC(=O)O [lauric-acid]
inactive: 1 nM 0.97% | 8.33 nM 2.75% | 100 nM 0.72% | 833.33 nM -1.45% | 10000 nM -1.99%

COc1c2ccoc2cc2oc(=O)ccc12 [bergapten]
inactive: 1 nM -0.67% | 8.33 nM -0.91% | 100 nM -2.71% | 833.33 nM 3.76% | 10000 nM 14.6%

CCCCS(=O)(=O)N[C@@H](Cc1ccc(OCCCCC2CCNCC2)cc1)C(=O)O [tirofiban]
inactive: 1 nM 1.63% | 8.33 nM 1.13% | 100 nM 0.55% | 833.33 nM 0.26% | 10000 nM 2.44%

COc1ccc(CC2NCCc3c2[nH]c2ccc(C)cc32)c(Cl)c1OC (stereo not given)
inactive: 1 nM 0.04% | 8.33 nM 1.87% | 100 nM 6.67% | 833.33 nM -1.77% | 10000 nM -7.05%

C[C@]12CCC(=O)C=C1CC[C@@H]1[C@@H]2[C@@H](O)C[C@@]2(C)[C@H]1CC[C@]2(O)C(=O)COP(=O)(O)O [hydrocortisone-phosphate]
inactive: 1 nM 1.12% | 8.33 nM 3.34% | 100 nM 2.4% | 833.33 nM 2.84% | 10000 nM 1.11%

CNc1cc(OC)c(C(=O)NC2CCN(Cc3ccccc3)C2C)cc1Cl (stereo not given) [nemonapride]
inactive: 1 nM -1.01% | 8.33 nM 2.19% | 100 nM 0.65% | 833.33 nM -1.52% | 10000 nM 2.33%

CC[C@H](Nc1ncnc2[nH]cnc12)c1nc2cccc(F)c2c(=O)n1-c1ccccc1 [idelalisib]
inactive: 1 nM -1.64% | 8.33 nM 2.2% | 100 nM 1.98% | 833.33 nM 3.57% | 10000 nM -3.36%

O=c1ccc2ccc(OCCCCN3CCN(c4cccc5sccc45)CC3)cc2[nH]1 [brexpiprazole]
inactive: 1 nM -0.6% | 8.33 nM 2.4% | 100 nM 2.49% | 833.33 nM 2.71% | 10000 nM -8.91%

CC[C@H](C)n1cc(C)c2c(C(=O)NCc3c(C)cc(C)[nH]c3=O)cc(-c3ccc(N4CCNCC4)nc3)cc21
inactive: 1 nM 1.2% | 8.33 nM 2.76% | 100 nM 2.26% | 833.33 nM 1.5% | 10000 nM -4.63%

CCOC(=O)Nc1ccc(NCc2ccc(F)cc2)nc1N [flupirtine]
inactive: 1 nM 0.67% | 8.33 nM 0.58% | 100 nM -1.4% | 833.33 nM 0.07% | 10000 nM 1.37%

COc1ccc2nc3ccc(Cl)cc3c(SCCCN)c2c1
inactive: 1 nM 0.89% | 8.33 nM 1% | 100 nM 0.27% | 833.33 nM 0.79% | 10000 nM 2.63%

Nc1nc2[nH]cc(CCc3ccc(C(=O)N[C@@H](CCC(=O)O)C(=O)O)cc3)c2c(=O)[nH]1 [pemetrexed]
inactive: 1 nM -1.03% | 8.33 nM 0.64% | 100 nM 1.39% | 833.33 nM -2.48% | 10000 nM -1.3%

C=C1/C(=C\C=C2/CCC[C@]3(C)[C@@H]([C@H](C)CCCC(C)C)CC[C@@H]23)C[C@@H](O)C[C@@H]1O [alfacalcidol]
inactive: 1 nM 2.5% | 8.33 nM -0.82% | 100 nM -1.14% | 833.33 nM 0.53% | 10000 nM -5.24%

CN1CCCN=C1COC(=O)C(O)(c1ccccc1)C1CCCCC1 (stereo not given) [oxyphencyclimine]
inactive: 1 nM 2.48% | 8.33 nM 0.59% | 100 nM 0.28% | 833.33 nM 2.86% | 10000 nM -1.14%

C[C@@]1(O)[C@H](O)[C@@H](CO)O[C@H]1n1cnc2c(NC3CCCC3)nc(Cl)nc21
inactive: 1 nM 1.63% | 8.33 nM 2.06% | 100 nM 1.32% | 833.33 nM 0.53% | 10000 nM -0.13%

CCCN(C/C=C/I)C1CCc2cccc(O)c2C1 (stereo not given) [8-hydroxy-PIPAT]
inactive: 1 nM 3.48% | 8.33 nM 1.88% | 100 nM 3.63% | 833.33 nM 3.07% | 10000 nM -2.66%

O=C(Nc1nc2cccc(-c3ccc(CN4CCS(=O)(=O)CC4)cc3)n2n1)C1CC1 [filgotinib]
inactive: 1 nM -1.13% | 8.33 nM -1.84% | 100 nM 4.15% | 833.33 nM 3.84% | 10000 nM -1.27%
